In the supplement of paper PMC10681739:

Target: RUNX1 (UniProt Q01196)
Assay: RUNX1 binding intensity (PBM fluorescence) in presence of ETS1, normalised to RUNX1-only experiment (arbitrary fluorescence units); higher = stronger binding
Conditions: RUNX1 concentration 2 nM; ETS1 concentration 25 nM
Method: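 Cooperative gcPBM on 36-bp genomic probes with neighbouring ETS1 and RUNX1 sites. Recombinant human RUNX1 (2 nM) was incubated alone or with ETS1 (25 nM) and detected with anti-RUNX1 antibody plus Alexa488 secondary. Values are medians over 4 replicate spots; the RUNX1+ETS1 data were normalised to the RUNX1-only data. The probes sit in constant array flanks that are not printed.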
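Note: Full-length recombinant human ETS1 or RUNX1 bound to double-stranded 36-bp genomic probes on microarrays, detected by protein-specific primary antibody and Alexa488 secondary, spot fluorescence as median of four replicate spots.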

RUNX1, sequence (Q01196 whole entry): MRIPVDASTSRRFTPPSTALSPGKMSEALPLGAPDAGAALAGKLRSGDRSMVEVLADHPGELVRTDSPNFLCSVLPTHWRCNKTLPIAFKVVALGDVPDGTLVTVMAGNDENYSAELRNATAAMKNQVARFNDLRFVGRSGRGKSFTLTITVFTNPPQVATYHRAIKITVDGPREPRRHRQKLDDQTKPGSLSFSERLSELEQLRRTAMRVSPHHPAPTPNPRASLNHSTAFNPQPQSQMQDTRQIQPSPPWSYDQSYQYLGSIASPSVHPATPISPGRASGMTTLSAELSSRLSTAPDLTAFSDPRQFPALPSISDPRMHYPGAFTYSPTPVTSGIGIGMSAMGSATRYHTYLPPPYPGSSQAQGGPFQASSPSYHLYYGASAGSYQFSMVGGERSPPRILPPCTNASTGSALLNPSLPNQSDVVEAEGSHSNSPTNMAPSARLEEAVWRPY

| Sequence | RUNX1 binding intensity |
| --- | --- |
| GGGGGAAGCTTCCTGAGGTGAAATAGACCGCTGTGC | 960 |
| CATCTCGGAAACGGACAGCAAGATCCCGCATTAACA | 853 |
| CGGCGCCTTCCGCAGAGGGACTGCGGCTTTCTGCGC | 1390 |
| GCGGCTTTGTACGGAAACCCACACACATTGTTATTT | 1020 |
| GTTGGTCGCGCGCCTTCCTGCGGCTAAGATGGCGAC | 923 |
| CCCAGAGCTTCCGATTGGCTCTTCTGTGGTGGCGGG | 1170 |
| CCCATCCATCCGCCTCCAAAGTAACCTCAAGAATTT | 2490 |
| TTAACTCCACGGAAGAATAAACCACCACCGCTCACC | 908 |
| TCAAGTTTGGTAACAGGATGTGGTAGGAGGAACACA | 1730 |
| ATGGTCCAGGAAGATAAGGGCTGAAAACCACCCACT | 824 |
| CTTTCTGGTTTCCTTCCTTTTTGGTTTTGGTTTCAT | 2830 |
| GCCATCCGCAGGACTCCGCGTTCTCGCGGTAAGTGG | 883 |
| ACCAGAACAGGAAATGTTAGTGGTTGAGTTAACGGT | 1260 |
| GGGCGGAAGGGGTTCGCACGCCAAGAACCGCCATGC | 683 |
| CCGGGAAACACGGGAGAGCGACCGAAACCGCAATCA | 4390 |
| ATTTTAGCATTTTCCTGCTCGGAGACCACATGTTTG | 1220 |
| ACGGTGCGTTTCCCCAACTACACCGCACGTCACGGA | 827 |
| TCTGGCTGGGTGTTGGGATGTGGTTAACCGGGTTGG | 876 |
| AGTTTCCTGAACTCAGAGCACAGTTGTGGTGCAGAA | 1270 |
| TTGTTCCACCCCCGCGGAAACCGCTGCTCGCTGGGC | 965 |

| Sequence | RUNX1 binding intensity |
| --- | --- |
| GTGCTAGGACACAGGAAGCGATACCACAAAGAACAT | 1790 |
| CCACCATCTTTCCGGCTCCCTCGCGACCACCACGAC | 1970 |
| GCCAAGGCCTTCCGCCGAGTTGGTTTTTGGGTTGTT | 952 |
| CTCCCGGACGCTAACGTCTGGCAAACCACATTGCCC | 857 |
| CTGGGCGTGGGCTTCCTGCGGCTGAGTGGCAGCTTC | 997 |
| GCTTAAGGAAGGGACAACTAGAGTGGGTTACTCTGC | 717 |
| TTACCCCGGCGGAACGGAGGCCTGCGGTCGCGGCGG | 1210 |
| TCCGCCCGCGGATGCTGAGAACCGCAGCTGCACAAG | 827 |
| AGGCCAGACGCCTTCCGTGGTTTACGGTGAGGGTGG | 799 |
| TTATGCCTCAGGATGAACGAACCTCAAACACCCAGG | 858 |
| CCGCCCCCGGACGGTCACAGCACCCAAACCGCAGGC | 3240 |
| ATTGCTTCCGACGCTACTCCTGCCGGGTCACCACAG | 1020 |
| CGAACTCCCGTCCGGCCGCGCCCGCAGCCCGCCGCC | 1130 |
| CAGAGGAAGCCCACCCCATAAAAGAACCACAGATAA | 864 |
| CCAGTGCAGAAACATCCCTCCTGCCGCAGCTTTGTC | 896 |
| CTCAGGTTATCTAGGAAATCTACCGCACGCTAAAGT | 793 |
| TGAGTTTTGTTTCCGATTCACCACAGAAGATACTTT | 2560 |
| CTTTGTTACTTTGGGGAAATGTGGTTCTGCGCCACC | 927 |
| TTCATAAAGGAGAGGAAACCTGACCACGACAGAAAG | 754 |
| TGCTGCAGCGGCGCTTCCTGGTGGTCAGGGCGCCAT | 924 |
